Assay outcomes (PubChem BioAssay)
The full list was thinned out, with hits kept by preference.
Cycloheximide cs = affects cycloheximide protein synthesis inhibition readout, counter-screen; cell reporter, cycloheximide protein synthesis inhibition counterscreen; max response, %; 12% of 300,000 active; in the data active = max response mostly above about 13%, no sharp cut-off; inactive = mostly below about 14%; also: read at 38.3 µM for the half of the compounds with a filed dose; 0% is about no effect
Giardia FBPA inh = blocks Giardia fructose-bisphosphate aldolase activity. A8B2U2. purified Giardia FBPA. Potency, µM (titrated, usually from 59.6 µM), for inactives: at the highest dose activity, negative = inhibition, actives largely listed as inhibitors. 0.71% of 290,000 active. AID 2451; also: potency is read from the fitted curve at half-maximal effect; % is scaled to controls: 0 for no effect and ±100 for the full control effect; nearly all actives have a fitted effect of over 55% in size
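Giardia FBPA (40 nM reagent) was preincubated 10 min at RT with compound (up to 57.5 uM final), then substrate plus GAPDH/TPI/NAD/arsenate coupling system with diaphorase/resazurin was added; resorufin fluorescence (525/598 nm) was read after 20 min.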
RE007 growth inh = less growth of the S. pombe RE007 Vpr strain | S. pombe RE007 Vpr strain, BacTiter-Glo ATP luminescence, 24 h | Potency, µM (doses to about 92.2 µM), without a hit: top-dose activity change, negative = less growth, hits mostly inhibitors | 0.21% of 360,000 active; active = well fitted falling curve with a large enough effect; inconclusive = small, poorly fitted or top-dose-only effect; inactive = no such curve, though single readings can be large or run the other way; also: potency is read from the fitted curve at half-maximal effect; % is scaled to controls: 0 for no effect and ±100 for the full control effect; nearly all actives have a fitted effect of over 50% in size
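Fission yeast RE007 carrying one integrated HIV-1 vpr copy, seeded at OD 0.01 in PMG+AL medium with 23 nL pinned compound. Grown 24 h at 30 degrees; viability read by BacTiter-Glo luminescence after 5 min.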
Shiga toxin inh = blocks Shiga toxin action in Vero cells | Vero cells, Shiga toxin protein synthesis inhibition reporter | inhibition, % at 38.7 µM | 9.2% of 290,000 active | AID 2315; in the data active = inhibition mostly above about 28%, no sharp cut-off; inactive = mostly below about 43%; also: 0% is about no effect
Tb PYK inh = inhibitors of Trypanosoma brucei pyruvate kinase; Q57TT1; 0.12% of 410,000 active; Potency, µM (highest dose often 76.8 µM), inactives show top-dose activity, negative = inhibition, usual class: inhibitors; TbPYK enzyme, Kinase-Glo Plus ATP luminescence, 45 min; also: potency is read from the fitted curve at half-maximal effect; % is scaled to controls: 0 for no effect and ±100 for the full control effect; nearly all actives have a fitted effect of over 50% in size
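Screened from lowest to highest concentration, compounds were pinned into TbPYK/substrate mixtures, and ADP (130 uM final) was added. Plates sat at room temperature for 45 min prior to Kinase-Glo Plus detection by luminescence.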
LmPK inhibitor = LmPK (Leishmania mexicana) enzyme inhibition. Q27686. purified LmPK, Kinase-Glo ATP luminescence, 1 h. Potency, µM (series often up to 57.5 µM), without a hit: at the top dose activity change, negative = inhibition, hits mostly inhibitors. 0.37% of 290,000 active; also: potency is read from the fitted curve at half-maximal effect; % is scaled to controls: 0 for no effect and ±100 for the full control effect
Target sequence (Q27686 whole entry, looked up): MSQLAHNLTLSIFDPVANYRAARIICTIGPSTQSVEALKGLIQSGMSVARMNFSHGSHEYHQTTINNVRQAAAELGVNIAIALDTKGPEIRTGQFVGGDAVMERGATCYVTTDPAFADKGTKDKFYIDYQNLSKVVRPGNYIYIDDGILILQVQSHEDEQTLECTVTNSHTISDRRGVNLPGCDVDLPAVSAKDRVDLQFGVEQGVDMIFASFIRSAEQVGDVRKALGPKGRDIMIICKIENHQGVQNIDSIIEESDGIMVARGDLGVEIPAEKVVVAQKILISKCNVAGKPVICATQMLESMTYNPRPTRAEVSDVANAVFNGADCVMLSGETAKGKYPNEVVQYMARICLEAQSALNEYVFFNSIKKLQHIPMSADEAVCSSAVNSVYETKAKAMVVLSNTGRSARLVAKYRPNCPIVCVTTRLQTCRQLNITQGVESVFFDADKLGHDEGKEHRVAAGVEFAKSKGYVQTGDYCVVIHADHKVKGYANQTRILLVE
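Purified LmPK (0.1 nM) with 0.5 mM PEP and 0.1 mM ADP in imidazole buffer pH 7.2 with MgCl2/KCl, 1 h at room temperature. ATP formed was read by luciferase luminescence and normalized to no-enzyme and uninhibited controls.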
The depositor's hits bear a star; u = inconclusive; x = not tested or not shown; ! = a repeat was not active; [ ] = remark or other dose. Unless noted, calls follow the shape of the dose curve; as a rule, active = well fitted curve in the direction sought with a large enough effect; inconclusive = small, poorly fitted or top-dose-only effect, or another doubt; inactive = no such curve, though single readings can be large; an effect the other way counts as inactive or inconclusive.

SMILES | Cycloheximide cs | Giardia FBPA inh | RE007 growth inh | Shiga toxin inh | Tb PYK inh | LmPK inhibitor
Cc1cc2ccccn2c1C(=O)c1ccc([N+](=O)[O-])o1 | 34.0* | -10.3% | -4.7% | 22.6 | 1.3% | -4.0%
COCCN1CCN(C(=O)c2cc(COc3ccc(F)c(F)c3)on2)CC1 | 26.9* | x | -1.2% | 25.8 | 3.8% | -2.7%
O=C(COc1ccc(CO)cc1Cl)Nc1ccc(F)cc1 | 48.2* | 2.4% | -16.1% | 58.2* | -0.8% | 2.0%
CCOC(=O)N/N=C\c1ccc(OC/C=C/c2ccccc2)cc1 | 11.6 | 5.1% | -1.0% | 17.5 | 1.2% | 6.2%
O=C(CSc1nc2ccccc2o1)Nc1ccc(N2CCOCC2)cc1 | 46.8* | 0.1% | 17.0% | 62.4* | -1.3% | 2.6%
O=C(NC1CCCCCC1)c1ccc(-n2cnnc2)cc1 | -1.3 | 1.9% | 9.8% | 11.7 | -10.7% | -7.1%
COc1cccc(/C=N/Nc2nc3ccccc3[nH]2)c1O | 51.9* | -17.1% | 8.3% | 94.3* | -1.8% | 4.5%
Cc1ccc(Nc2c3c(nc4nncn24)CCC3)c(C)c1 | x | x | x | x | 0.0% | x
Cc1ccccc1/C=N/Nc1ncnc2nc[nH]c12 | 20.6* | -6.5% | -5.6% | 71.9* | -1.7% | -27.2%
COc1ccc2c(c1)CCc1c(C(=O)NC3CCCCC3)noc1-2 | 45.3* | -19.2% | -16.2% | 58.7* | -2.5% | -1.1%
CC(N=c1ccccn1C(=O)Nc1ccc(Cl)cc1)c1ccco1 (configuration not stated) | 48.7* | -3.9% | 3.3% | 65.1* | -3.3% | 6.8%
O=[N+]([O-])c1cccnc1Oc1ccc(C2SCCS2)cc1 | 57.6* | 0.6% | 3.4% | 72.6* | -8.6% | 4.2%
Fc1ccc(Nc2ccnc(-c3ccccc3C(F)(F)F)n2)cc1 | x | -4.9% | x | x | x | x
CC(C)(C)C(=O)Nc1ccc(NC(=O)C(C)(C)C)cc1 | 4.2 | 10.2% | 1.0% | 17.2 | 3.1% | -1.7%
OCC1CCCN(C(=S)Nc2ccc(OC(F)F)cc2)C1 (configuration not stated) | 26.2* | -0.1% | 5.5% | 63.3* | -7.9% | 0.9%
CCOCC(=O)Nc1ccc2c(c1)OCCO2 | 42.4* | -3.1% | -6.8% | 67.8* | -0.2% | -8.8%
O=C(Nc1ccc(C(=O)Nc2ccccc2Cl)cc1)c1cccnc1 | 19.0* | x | 4.2% | 28.7* | -2.5% | -4.8%
CC(C)C[C@H]1COc2cc(N3CC[C@H](O)C3)ccc2S(=O)(=O)N1 | x | x | 6.6% | x | -8.7% | x
Cc1ccc([N+](=O)[O-])cc1NC(=O)CSc1n[nH]c(-c2cccnc2)n1 | -4.0 | -28.5% | -10.9% | -7.9 | -1.5% | -1.6%
Cc1ccsc1C(=O)N1CCC1(C)C(=O)NCCC#N (configuration not stated) | x | x | -5.7%[18.4 µM] | x | 4.3% | x
O=C(C(=O)N1CCCc2ccccc21)N1CCCc2ccccc21 | 0.5 | -5.2% | 2.0% | -10.4 | -1.6% | 2.2%
CC(Oc1ccccc1)C(=O)Nc1c(C(=O)Nc2cccc(F)c2)oc2ccccc12 (configuration not stated) | x | x | x | x | -3.0% | x
Cc1cc(Br)ccc1NC(=O)C1(S(=O)(=O)c2ccc(Cl)cc2)CC1 | x | x | x | x | -4.4% | x
CCC(=O)Nc1ccc(NC(=O)C23CC4CC(CC(C4)C2)C3)cn1 | 14.3 | -11.1% | x | 34.4 | -0.5% | 1.8%
Cc1cccc(/C(N)=N/OC(=O)COc2ccccc2Cl)c1 | 65.8* | -2.9% | 8.9% | 21.3* | -8.9% | -2.2%
SMILES | Cycloheximide cs | Giardia FBPA inh | RE007 growth inh | Shiga toxin inh | Tb PYK inh | LmPK inhibitor
COc1ccccc1C(=O)NC(=O)COC(=O)c1nc(Cl)ccc1Cl | x | x | 14.5% | x | -4.8% | x
CCCCN(C(=O)Cc1cccs1)c1nnc(-c2cccnc2)s1 | 20.0* | -25.0% | 10.6% | 44.0* | -1.4% | -2.2%
CCOC(=O)Cc1csc(NC(=O)c2csc(C)c2)n1 | 27.6* | 12.0% | 3.4% | 34.9* | -4.3% | 0.0%
O=[N+]([O-])c1ccc(Oc2ccc(OCc3ccccc3)cc2)nc1 | -1.1 | 0.7% | 2.2% | -6.4 | -1.3% | -4.0%
CCS(=O)(=O)c1ccc2oc(Nc3cccc(OC)c3)nc2c1 | 19.9* | -19.3% | -0.2% | 40.9 | -26.9% | -11.5%
C/C(=C\c1ccccc1)C(=O)Nc1nc2ccc([N+](=O)[O-])cc2s1 | 19.4* | 6.4% | -22.3% | -4.6 | 2.5% | -2.2%
O=C(c1ccc2c(=O)n(Cc3ccc(Cl)cc3)c(=S)[nH]c2c1)N1CCCC1 | 1.8 | -12.1% | 6.2% | 0.9 | 0.0% | -0.5%
O=C1NC(=O)C(=Cc2ccc(-c3ccc(F)cc3O)o2)C(=O)N1 | 13.7* | 3.9% | 8.6% | 17.2 | u | -1.4%
COC(=O)c1c(C(=O)OC)c(-c2ccc(Br)cc2)n2c1CS(=O)C2 (configuration not stated) | -0.9 | -2.1% | 30.0% | -4.1 | 5.8% | 1.8%
O=C(Nc1ccc(O)c2c(=O)cc(-c3ccccc3Cl)oc12)c1ccc(F)cc1 | 87.6*! | 2.3% | 13.8% | 100.4*! | -2.2% | 6.7%
Clc1ccc(CCNc2ncnc3c2nnn3Cc2ccccc2)cc1 | -2.0 | -6.1% | 5.4% | -2.8 | -5.5% | -0.1%
O=C1CCC(C(=O)N2CCSCC2)CN1CCc1cccc(F)c1 (configuration not stated) | 14.8* | 7.9% | -2.4% | 15.5 | 3.5% | 5.3%
Cc1cc2nc(-c3cccc(NC(=O)CSc4ccc(Cl)cc4)c3)oc2cc1C | x | x | x | x | 3.0% | x
CCN(C(=O)CCS(=O)(=O)c1ccc2c(c1)oc(=O)n2C)c1ccc(OC)cc1 | -1.6 | x | -8.2% | -2.0 | -0.2% | 9.0%
Cc1cccc(C(=O)N/N=C/c2ccccn2)c1 | 24.7* | 13.2% | 3.3% | 91.3* | 5.0% | -4.5%
O=C(/C=C/c1ccccc1)NCc1ccco1 | 30.2* | 1.3% | -15.4% | 69.3* | 1.4% | 3.2%
C(=N\Nc1ncnc2nc[nH]c12)/c1cccs1 | 40.8* | -1.9% | 13.6% | 111.0* | -3.1% | -24.5%
Cc1nc(N2CCN(c3ccccc3)CC2)nc2c1C(=O)CCC2 | 12.9 | 0.7% | -5.9% | 21.8 | 0.0% | -7.4%
CCCCCCSc1ccc([C@H]2N[C@@](C)(C(=O)OC)[C@H]3C(=O)N(CC)C(=O)[C@@H]23)cc1 | x | x | 6.3% | x | 2.6% | x
Cc1c(N)cccc1-c1nc2ccccc2[nH]1 | 52.4* | -14.4% | -11.9% | 38.6* | 0.3% | -17.2%
CC(C)CC(=O)NCC(c1ccc2c(c1)OCO2)N1CCN(c2ccccc2F)CC1 (configuration not stated) | x | x | x | x | -5.8% | x
CCOC(=O)c1cc(S(=O)(=O)Nc2ccccc2)[nH]n1 | x | x | x | x | -5.3% | x
Nc1ccc(CSc2ccc(Cl)cc2)cc1 | 23.8* | -5.9% | 30.3% | 58.6* | 5.0% | 0.1%
